Inconclusive results are not listed. A call without a number means that no potency is given here. Active and inactive are the calls of the source. Calls follow the shape of the dose curve; as a rule, active = well fitted inhibition curve with a large enough effect; inconclusive = small, poorly fitted or top-dose-only effect; inactive = flat fitted curve, though single readings scatter.
Potency is read from the fitted curve at half-maximal effect.

For one test, the system named is CP194. Kind of test: qHTS profiling for inhibitors of Plasmodium falciparum proliferation (AID 504749). Also: nearly all actives have a fitted effect of over 60% in size. The note with it: P. falciparum in erythrocytes, SYBR Green DNA, 72 h; series mostly up to 28.7 µM. An outline of the steps: (§1)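 Readout was DNA-dye fluorescence from lysed cultures, ex 485/em 535 nm. Parasitized red cells had grown 72 h with compound; data scaled between 0.29 uM artemisinin and DMSO wells and corrected using vehicle-only plates.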
(In general: Quantitative high-throughput screening tests each substance at several concentrations.)
In the case of `CO/N=C(/C(=O)N[C@@H]1C(=O)N2C(C(=O)O)=CCS[C@H]12)c1csc(N)n1`, the Potency result is “inactive”.
Consider `Cc1cc(CC(C)CC(C)(C)C)n(O)c(=O)c1` (stereo unspecified), for which the Potency is 4.26 µM (active).
On the same count and under the same terms, then `CC1CCC(C(C)C)C(OC(=O)c2ccccc2O)C1` (stereo unspecified), with “inactive”; and `CCC(=O)O[C@@H](OP(=O)(CCCCc1ccccc1)CC(=O)N1C[C@H](C2CCCCC2)C[C@H]1C(=O)O)C(C)C` (stereo partly specified), with “inactive”; and `CC(=O)O[C@@]12CO[C@@H]1C[C@H](O)[C@@]1(C)C(=O)[C@H](O)C3=C(C)[C@@H](OC(=O)C(O)[C@@H](NC(=O)OC(C)(C)C)c4ccccc4)C[C@@](O)([C@@H](OC(=O)c4ccccc4)[C@H]21)C3(C)C` (stereo partly specified), with 0.0675 µM (active).
`CC1(C)S[C@@H]2[C@H](NC(=O)COc3ccccc3)C(=O)N2[C@H]1C(=O)O`: the Potency entry was “inactive”.
In the case of `CCN1/C(=C/C=C/C=C/c2sc3ccccc3[n+]2CC)Sc2ccccc21`, the Potency is 6.75 µM (active).
For the compound `Nc1nc(Cl)nc2c1ncn2C1CC(O)C(CO)O1` (stereo unspecified), the Potency result was “inactive”.
`O=NCc1ccc([N+](=O)[O-])o1`: the Potency result is “inactive”.

Another test concerns CP201. The test is described as above. The note with it: P. falciparum in erythrocytes, SYBR Green DNA, 72 h; series mostly up to 28.7 µM. An outline of the steps:
as §1
With `CO/N=C(/C(=O)N[C@@H]1C(=O)N2C(C(=O)O)=CCS[C@H]12)c1csc(N)n1`, the Potency entry is “inactive”.
The same measure, in the same setting: then `Cc1cc(CC(C)CC(C)(C)C)n(O)c(=O)c1` (stereo unspecified), with 4.78 µM (active).
Turning to `CC1CCC(C(C)C)C(OC(=O)c2ccccc2O)C1` (stereo unspecified), the Potency entry was “inactive”.
As to `CCC(=O)O[C@@H](OP(=O)(CCCCc1ccccc1)CC(=O)N1C[C@H](C2CCCCC2)C[C@H]1C(=O)O)C(C)C` (stereo partly specified), the Potency result was “inactive”.
As to `CC1(C)S[C@@H]2[C@H](NC(=O)COc3ccccc3)C(=O)N2[C@H]1C(=O)O`, the Potency result is “inactive”.
Consider `CCN1/C(=C/C=C/C=C/c2sc3ccccc3[n+]2CC)Sc2ccccc21`, for which the Potency is 12 µM (active).
Turning to `Nc1nc(Cl)nc2c1ncn2C1CC(O)C(CO)O1` (stereo unspecified), the Potency result was “inactive”.
`O=NCc1ccc([N+](=O)[O-])o1`: the Potency entry is “inactive”.

In the next test the test system is CP211. The description is as above. The note with it: P. falciparum in erythrocytes, SYBR Green DNA, 72 h; series mostly up to 28.7 µM. An outline of the steps: as §1
As for `CO/N=C(/C(=O)N[C@@H]1C(=O)N2C(C(=O)O)=CCS[C@H]12)c1csc(N)n1`, the Potency entry is “inactive”.
`Cc1cc(CC(C)CC(C)(C)C)n(O)c(=O)c1` (stereo unspecified): the Potency was 3.38 µM (active).
For the compound `CC1CCC(C(C)C)C(OC(=O)c2ccccc2O)C1` (stereo unspecified), the Potency entry was “inactive”.
Consider `CCC(=O)O[C@@H](OP(=O)(CCCCc1ccccc1)CC(=O)N1C[C@H](C2CCCCC2)C[C@H]1C(=O)O)C(C)C` (stereo partly specified), for which the Potency entry is “inactive”.
On the same count and under the same terms, then `CC(=O)O[C@@]12CO[C@@H]1C[C@H](O)[C@@]1(C)C(=O)[C@H](O)C3=C(C)[C@@H](OC(=O)C(O)[C@@H](NC(=O)OC(C)(C)C)c4ccccc4)C[C@@](O)([C@@H](OC(=O)c4ccccc4)[C@H]21)C3(C)C` (stereo partly specified), with 0.0426 µM (active); and `CC1(C)S[C@@H]2[C@H](NC(=O)COc3ccccc3)C(=O)N2[C@H]1C(=O)O`, with “inactive”.
Take `CCN1/C(=C/C=C/C=C/c2sc3ccccc3[n+]2CC)Sc2ccccc21`: the Potency is 6.01 µM (active).
With `Nc1nc(Cl)nc2c1ncn2C1CC(O)C(CO)O1` (stereo unspecified), the Potency result was “inactive”.
Turning to `O=NCc1ccc([N+](=O)[O-])o1`, the Potency entry was “inactive”.

(Values after PubChem BioAssay (NCATS).)
